Test results as given in PubChem BioAssay.
Calls of active or inactive are those of the source.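 The calls were made as follows, unless noted: active = normalized viability below 100% at a tested concentration; inactive = the rest.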

Columns and labels:
[1] = Wnt pathway potentiators raising nuclear beta-catenin – imaging, WNT3A-conditioned medium, mouse C2C12, NPC library, primary screen (AID 1117326; in the data active = nuclear beta-catenin stimulation mostly above about 4.2%, no sharp cut-off; inactive = mostly below about 10%); details: stronger effect = higher value
[2] = stimulators of insulin release from INS-1E, primary screen, cell-based, 5 mM glucose, NPC library (AID 1117329;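 active = compound raises insulin release from rat beta cells at 5 mM glucose, no numeric limit stated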); details: rat INS-1E insulin secretion, at 10 µM, stronger effect = higher value
[3] = growth inhibition of GSK3B-pretreated HCT116 cells – cell-based, CellTiter-Glo, 0.2 to 20 µM (AID 1117336;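 active = compounds lowering colon cancer cell viability after pretreatment blocking the GSK3B kinase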); details: HCT116 viability after GSK3B inhibitor, at 20 µM, stronger effect = higher value
[4] = inhibition of endothelial tube formation, primary screen, imaging, VEGF stimulated, CD31 staining, tube area, NPC library (AID 1117340;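 active = compound that reduces growth-factor-driven endothelial tube area in a mixed cell culture, no cutoff stated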); details: VEGF-stimulated ADSC/ECFC co-culture, at 10 µM, stronger effect = higher value
[5] = GLP1 release stimulators, primary, NCI-H716, NPC library (AID 1117341;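 active = compound raises GLP1 secretion from the human gut endocrine cells, with no numeric limit stated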); details: NCI-H716 cells, at 10 µM, stronger effect = higher value
[6] = HCT116 colon cancer cell growth inhibition, primary screen, CellTiter-Glo luminescence, NPC library (AID 1117342;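 active = compounds that lower survival of HCT116 colon cancer cells in the luminescence readout, no numeric limit stated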); details: at 20 µM (top of the series)
[7] = reduced SW480 viability measured with CellTiter-Glo, NPC library, primary (AID 1117343;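 active = compounds that lower viability of the colon cancer cells in the luminescence readout, with no numeric limit stated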); details: CellTiter-Glo luminescence; at 20 µM (top of the series) unless noted
[8] = NPC library primary testing for decreased DLD-1 cell viability via CellTiter-Glo (AID 1117346;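 active = compounds that lower survival of DLD-1 colon cancer cells in the luminescence readout, no cutoff given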); details: DLD-1 viability, CellTiter-Glo luminescence; at 20 µM (top of the series)
[9] = target: NAD(+) hydrolase SARM1 (Homo sapiens) (UniProt Q6SZW1); assay: blocking NAD cleavage by SARM1 SAM-TIR – cell lysate, NAD-Glo luminescence (AID 1508614;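 active = compound whose remaining NAD level is above about 45 nM, limit read from the data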;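 also: higher remaining NAD means stronger inhibition of SARM1 NADase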); details: SAM-TIR HEK293T lysate NADase, at 1 µM, stronger effect = higher value
Chain of NAD(+) hydrolase SARM1 (Homo sapiens) (Q6SZW1 whole entry, looked up): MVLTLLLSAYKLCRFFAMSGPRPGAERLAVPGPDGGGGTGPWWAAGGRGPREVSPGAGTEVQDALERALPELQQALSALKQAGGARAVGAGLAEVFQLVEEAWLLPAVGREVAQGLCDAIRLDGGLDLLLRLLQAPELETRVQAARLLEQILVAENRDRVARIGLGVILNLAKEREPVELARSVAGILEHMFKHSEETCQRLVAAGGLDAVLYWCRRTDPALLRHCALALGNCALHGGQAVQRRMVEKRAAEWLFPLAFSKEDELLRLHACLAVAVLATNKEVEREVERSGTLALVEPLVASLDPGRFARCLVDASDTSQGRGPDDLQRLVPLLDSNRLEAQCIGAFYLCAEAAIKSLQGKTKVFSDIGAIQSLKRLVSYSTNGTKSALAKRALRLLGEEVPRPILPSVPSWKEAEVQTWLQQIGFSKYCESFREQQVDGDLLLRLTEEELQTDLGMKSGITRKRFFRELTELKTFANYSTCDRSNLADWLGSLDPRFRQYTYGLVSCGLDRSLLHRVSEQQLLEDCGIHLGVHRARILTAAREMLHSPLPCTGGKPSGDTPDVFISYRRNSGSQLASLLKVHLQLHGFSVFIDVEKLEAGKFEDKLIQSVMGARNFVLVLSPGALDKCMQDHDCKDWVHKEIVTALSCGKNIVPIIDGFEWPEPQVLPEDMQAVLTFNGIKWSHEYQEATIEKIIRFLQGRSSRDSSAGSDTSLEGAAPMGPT

[10] = MELAS cybrid and Rieske KO viability enhancers – cell-based, MELAS cybrids, Rieske KO mouse fibroblasts, CellTiter-Glo, primary screen (AID 1508586;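 active = mean z-score across replicates of 1.96 or higher in either the MELAS or the Rieske mutant cell line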;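 also: z relative to plate mean and SD of compound and empty wells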); details: low glucose
[11] = drug combination growth inhibition, ovarian cancer – cell-based, oncology-focused library, rucaparib conditional, profiling panel (AID 1508598); details: patient-derived ovarian cancer cells, CellTiter-Glo viability, 144 h, stronger effect = lower value
[12] = MELAS cybrid survival, CellTiter-Glo 48 h, stronger effect = higher value
[13] = Rieske KO mouse fibroblast survival, CellTiter-Glo 72 h

OC[C@@H](O)[C@@H](O)[C@H](O)[C@H](O)CO
inactive: nuclear beta-catenin stimulation ([1]; at 10 µM) 0.7% | insulin secretion stimulation [2] -2% | viability decrease [3] -4.45% | tube area decrease [4] 4.3% | GLP1 secretion stimulation [5] 1.1% | inhibition of viability [6] -9.6% | viability decrease (inhibition) [7] 40.5% | viability decrease (inhibition) [8] 8.25% | remaining NAD [9] 10 nM
0.6%: nuclear beta-catenin stimulation ([1]; stimulation, at 2 µM)

CC(CN(C)C)C(C)(O)Cc1ccc(Cl)cc1 (stereo not drawn)
-0.0123: z-score [10, 13]
inactive: nuclear beta-catenin stimulation ([1]; at 10 µM) -2% | insulin secretion stimulation [2] 7.5% | viability decrease [3] -15% | tube area decrease [4] 7.9% | GLP1 secretion stimulation [5] -2% | inhibition of viability [6] 17.4% | viability decrease (inhibition) [7] -0.8% | viability decrease (inhibition) [8] -9.1% | z-score [10, 12] 0.453
-0.8%: nuclear beta-catenin stimulation ([1]; stimulation, at 2 µM)

Cc1nc2ccccc2n1Cc1ccc(Cl)cc1
inactive: nuclear beta-catenin stimulation ([1]; at 10 µM) 1.3% | insulin secretion stimulation [2] -3.2% | GLP1 secretion stimulation [5] -1.7% | inhibition of viability [6] 45.2% | viability decrease (inhibition) [8] 40.1% | remaining NAD [9] 10 nM
1.1%: nuclear beta-catenin stimulation ([1]; stimulation, at 2 µM)
active: viability decrease [3] 52.8% | tube area decrease [4] 62% | viability decrease (inhibition) [7] 74%

CN1CC[C@H](c2c(O)cc(O)c3c(=O)cc(-c4ccccc4Cl)oc23)[C@H](O)C1
inactive: insulin secretion stimulation [2] 2.75% | GLP1 secretion stimulation [5] 6.7% | viability ([11]; at 0.000305 µM, OCI-C5x cells, with rucaparib 10 µM, 100% = cells with rucaparib alone) 109% | viability ([11]; at 0.000305 µM, OCI-C5x cells, without rucaparib) 112% | viability ([11]; at 0.00122 µM, OCI-C5x cells, without rucaparib) 107% | viability ([11]; at 0.00488 µM, OCI-C5x cells, without rucaparib) 109% | viability ([11]; at 0.00488 µM, OCI-P5x cells, without rucaparib) 103%
active: nuclear beta-catenin stimulation ([1]; at 10 µM) 72.1% | viability decrease [3] 73.7% | tube area decrease [4] 110% | inhibition of viability [6] 54.4% | viability decrease (inhibition) [7] 62.3% | viability decrease (inhibition) [8] 78.5% | viability ([11]; at 0.000305 µM, OCI-P5x cells, with rucaparib 20 µM, 100% = cells with rucaparib alone) 56.8% | viability ([11]; at 0.000305 µM, OCI-P5x cells, without rucaparib) 15.2% | viability ([11]; at 0.00122 µM, OCI-C5x cells, with rucaparib 10 µM, 100% = cells with rucaparib alone) 93.2% | viability ([11]; at 0.00122 µM, OCI-P5x cells, with rucaparib 20 µM, 100% = cells with rucaparib alone) 62% | viability ([11]; at 0.00122 µM, OCI-P5x cells, without rucaparib) 15.8% | viability ([11]; at 0.00488 µM, OCI-C5x cells, with rucaparib 10 µM, 100% = cells with rucaparib alone) 92.5% | viability ([11]; at 0.00488 µM, OCI-P5x cells, with rucaparib 20 µM, 100% = cells with rucaparib alone) 97.7% | viability ([11]; at 0.0195 µM, OCI-C5x cells, with rucaparib 10 µM, 100% = cells with rucaparib alone) 66% | viability ([11]; at 0.0195 µM, OCI-C5x cells, without rucaparib) 80% | viability ([11]; at 0.0195 µM, OCI-P5x cells, with rucaparib 20 µM, 100% = cells with rucaparib alone) 67.9% | viability ([11]; at 0.0195 µM, OCI-P5x cells, without rucaparib) 70.9% | viability ([11]; at 0.0781 µM, OCI-C5x cells, with rucaparib 10 µM, 100% = cells with rucaparib alone) 28.7% | viability ([11]; at 0.0781 µM, OCI-C5x cells, without rucaparib) 22.9% | viability ([11]; at 0.0781 µM, OCI-P5x cells, with rucaparib 20 µM, 100% = cells with rucaparib alone) 35.2% | viability ([11]; at 0.0781 µM, OCI-P5x cells, without rucaparib) 23.5% | viability ([11]; at 0.313 µM, OCI-C5x cells, with rucaparib 10 µM, 100% = cells with rucaparib alone) 12% | viability ([11]; at 0.313 µM, OCI-C5x cells, without rucaparib) 10.8% | viability ([11]; at 0.313 µM, OCI-P5x cells, with rucaparib 20 µM, 100% = cells with rucaparib alone) 21% | viability ([11]; at 0.313 µM, OCI-P5x cells, without rucaparib) 12.5% | viability ([11]; at 1.25 µM, OCI-C5x cells, with rucaparib 10 µM, 100% = cells with rucaparib alone) 10.1% | viability ([11]; at 1.25 µM, OCI-C5x cells, without rucaparib) 10.5% | viability ([11]; at 1.25 µM, OCI-P5x cells, with rucaparib 20 µM, 100% = cells with rucaparib alone) 16.2% | viability ([11]; at 1.25 µM, OCI-P5x cells, without rucaparib) 13.2% | viability ([11]; at 5 µM, OCI-C5x cells, with rucaparib 10 µM, 100% = cells with rucaparib alone) 13.5% | viability ([11]; at 5 µM, OCI-C5x cells, without rucaparib) 11.4% | viability ([11]; at 5 µM, OCI-P5x cells, with rucaparib 20 µM, 100% = cells with rucaparib alone) 14.2% | viability ([11]; at 5 µM, OCI-P5x cells, without rucaparib) 10.5%
76.1%: nuclear beta-catenin stimulation ([1]; stimulation, at 2 µM)

NCCNCCNCCNCCN
-1.3%: nuclear beta-catenin stimulation ([1]; stimulation, at 2 µM)
inactive: nuclear beta-catenin stimulation ([1]; at 10 µM) -1.7% | insulin secretion stimulation [2] 4.1% | viability decrease [3] -0.2% | tube area decrease [4] -4.2% | GLP1 secretion stimulation [5] -2.1% | inhibition of viability [6] 16% | viability decrease (inhibition) [7] 17.8% | viability decrease (inhibition) [8] 4.2% | z-score [10, 12] -0.618
0.462: z-score [10, 13]
